# Read-outs that look alike come from different tables or passages of the source.
# What was measured:
# Design in all cases: species or system human, MV4-11 + K-562 + COLO205 + SK-N-BE2 + OVCAR-8
# TP53RK = details: read-out: apparent Kd, n = 1
# PIK3C3 = details: read-out: apparent Kd, n = 1
# AKT3 = details: read-out: apparent Kd, n = 1
# ACVR1 = details: read-out: apparent Kd, n = 1
# MAP2K2 = details: read-out: apparent Kd, n = 1
# DDR1 = details: read-out: apparent Kd; compound concentrations: 100 nM and 1000 nM (sheet 'Samples'), CATDS: 4.92942958534755E-2; n = 1
# PIK3C2A = details: read-out: apparent Kd, n = 1
# TGFBR1 = details: read-out: apparent Kd; compound concentrations:100 nM and 1000 nM (sheet 'Samples'); n = 1
# MAP4K2 = details: read-out: apparent Kd, n = 1
# PIM2 = details: read-out: apparent Kd, n = 1
# SLK = details: read-out: apparent Kd, n = 1
# MAP4K3 = details: read-out: apparent Kd, compound concentrations: 100 nM and 1000 nM (sheet 'Samples'), n = 1
# MAP4K5 = details: read-out: apparent Kd, n = 1
# RPS6KA1 = details: read-out: apparent Kd, compound concentrations: 100 nM and 1000 nM (sheet 'Samples'), n = 1
# STK11 = details: read-out: apparent Kd, n = 1
# MAPK11 = details: read-out: apparent Kd, n = 1
# STK26 = details: read-out: apparent Kd, compound concentrations: 100 nM and 1000 nM (sheet 'Samples'), n = 1
# SYK = details: read-out: apparent Kd, n = 1
# TEC = details: read-out: apparent Kd, n = 1
# NEK9 = details: read-out: apparent Kd, n = 1
# [1] = compound concentrations:100 nM and 1000 nM (sheet 'Samples')
smiles,measurement,setting,value
O=C1N=C(NCc2cccs2)O/C1=C\c1ccc2ncccc2c1 [RO4624208-000],potency estimated from few doses,"TP53RK; compound concentrations: 100 nM and 1000 nM (sheet 'Samples'), CATDS: 4.7970425138991198E-2",1610 nM
Cc1cccc(Nc2nc(N[C@H]3CCNC3)ncc2C(N)=O)c1.Cl [GSK2197149A],potency estimated from few doses,PIK3C3; [1],1110 nM
CCCc1cc(N2CCCN(C)CC2)nc2sc3c(N)ncnc3c12 [BI00604564],potency estimated from few doses,"AKT3; compound concentrations: 100 nM and 1000 nM (sheet 'Samples'), CATDS: 0.13900414431421401",1920 nM
CNCc1ccc(-c2cc(-c3nc(-c4ccc(S(=O)(=O)C(C)C)cc4)cnc3N)on2)cc1 [VE-822],potency estimated from few doses,ACVR1; [1],81 nM
same,potency estimated from few doses,AKT3; [1],1760 nM
same,potency estimated from few doses,MAP2K2; [1],1700 nM
same,potency estimated from few doses,PIK3C3; [1],500 nM
CN(c1ccc(NC(=O)NCCN2CCOCC2)cc1)c1ccnc(Nc2ccc(CS(C)(=O)=O)cc2)n1.Cl [GW830365A],potency estimated from few doses,DDR1,1360 nM
c1ccc(-c2n[nH]cc2Nc2ccnc3ccccc23)nc1 [GW694077X],potency estimated from few doses,"PIK3C2A; compound concentrations: 100 nM and 1000 nM (sheet 'Samples'), CATDS: 2.3388870990997498E-2",1900 nM
CNc1cc(-c2ccc3c(N)n[nH]c3c2)nc(N)n1 [GSK2224810A],potency estimated from few doses,TGFBR1,1160 nM
O=C(O)C(F)(F)F.O=c1[nH]ccc2nc(N[C@@H]3CCNC3)nc(Nc3cc(Cl)cc(Cl)c3)c12 [GSK2188764A],potency estimated from few doses,MAP4K2; [1],70.1 nM
same,potency estimated from few doses,PIM2; [1],2030 nM
same,potency estimated from few doses,SLK; [1],826 nM
COc1cc[nH]c1/C=C1\C(=O)Nc2ccc(F)c(C#CC3(O)CCNCC3)c21.Cl [RO0282986-001],potency estimated from few doses,"MAP2K2; compound concentrations: 100 nM and 1000 nM (sheet 'Samples'), CATDS: 1.07586832750675E-2",1010 nM
same,potency estimated from few doses,MAP4K3; CATDS: 9.73261825141249E-3,1470 nM
same,potency estimated from few doses,"MAP4K5; compound concentrations: 100 nM and 1000 nM (sheet 'Samples'), CATDS: 8.9413368005166593E-3",2190 nM
same,potency estimated from few doses,RPS6KA1; CATDS: 9.1961356652332602E-3,1900 nM
same,potency estimated from few doses,"STK11; compound concentrations: 100 nM and 1000 nM (sheet 'Samples'), CATDS: 1.0901325293505499E-2",966 nM
CCn1c(-c2cccnc2O)nc2cnccc21 [SB-736715],potency estimated from few doses,"MAP2K2; compound concentrations: 100 nM and 1000 nM (sheet 'Samples'), CATDS: 1.1967755653937401E-2",2210 nM
same,potency estimated from few doses,MAP4K3; CATDS: 1.18582584558427E-2,2260 nM
same,potency estimated from few doses,"MAPK11; compound concentrations: 100 nM and 1000 nM (sheet 'Samples'), CATDS: 1.30714391114645E-2",1760 nM
same,potency estimated from few doses,"PIK3C2A; compound concentrations: 100 nM and 1000 nM (sheet 'Samples'), CATDS: 1.67467583314573E-2",1040 nM
same,potency estimated from few doses,"PIK3C3; compound concentrations: 100 nM and 1000 nM (sheet 'Samples'), CATDS: 1.55952310039979E-2",1190 nM
same,potency estimated from few doses,"PIM2; compound concentrations: 100 nM and 1000 nM (sheet 'Samples'), CATDS: 1.60081703977401E-2",1130 nM
same,potency estimated from few doses,"STK11; compound concentrations: 100 nM and 1000 nM (sheet 'Samples'), CATDS: 1.3793469415990099E-2",1550 nM
same,potency estimated from few doses,STK26; CATDS: 1.4283028006721699E-2,1440 nM
same,potency estimated from few doses,"SYK; compound concentrations: 100 nM and 1000 nM (sheet 'Samples'), CATDS: 1.27185371688364E-2",1880 nM
same,potency estimated from few doses,"TEC; compound concentrations: 100 nM and 1000 nM (sheet 'Samples'), CATDS: 1.49433127144414E-2",1300 nM
same,potency estimated from few doses,"TP53RK; compound concentrations: 100 nM and 1000 nM (sheet 'Samples'), CATDS: 1.2573959142924701E-2",1940 nM
c1cnn2ncc(-c3ccnc(Nc4ccc5c(c4)OCCO5)n3)c2c1 [GW806290X],potency estimated from few doses,"AKT3; compound concentrations: 100 nM and 1000 nM (sheet 'Samples'), CATDS: 2.0651194958325798E-2",1770 nM
same,potency estimated from few doses,"MAP2K2; compound concentrations: 100 nM and 1000 nM (sheet 'Samples'), CATDS: 2.1479851181110499E-2",1530 nM
same,potency estimated from few doses,"NEK9; compound concentrations: 100 nM and 1000 nM (sheet 'Samples'), CATDS: 2.42273764121115E-2",1030 nM
O=C(O)C(F)(F)F.O=c1[nH]ccc2nc(N[C@@H]3CCNC3)nc(Nc3ccc4c(c3)S(=O)(=O)CC4)c12 [GSK2181306A],potency estimated from few doses,"MAP2K2; compound concentrations: 100 nM and 1000 nM (sheet 'Samples'), CATDS: 8.3394959268462601E-3",1620 nM
same,potency estimated from few doses,"MAP4K2; compound concentrations: 100 nM and 1000 nM (sheet 'Samples'), CATDS: 2.4699396499264999E-2",121 nM
same,potency estimated from few doses,MAP4K3; CATDS: 1.12434649854769E-2,612 nM
same,potency estimated from few doses,"MAP4K5; compound concentrations: 100 nM and 1000 nM (sheet 'Samples'), CATDS: 1.5726732073661799E-2",283 nM
same,potency estimated from few doses,"PIM2; compound concentrations: 100 nM and 1000 nM (sheet 'Samples'), CATDS: 8.9086191917804505E-3",1250 nM
same,potency estimated from few doses,RPS6KA1; CATDS: 8.5840482500919892E-3,1440 nM
same,potency estimated from few doses,"SLK; compound concentrations: 100 nM and 1000 nM (sheet 'Samples'), CATDS: 1.8680668627662898E-2",201 nM
same,potency estimated from few doses,"STK11; compound concentrations: 100 nM and 1000 nM (sheet 'Samples'), CATDS: 1.6673452289140401E-2",251 nM
same,potency estimated from few doses,"SYK; compound concentrations: 100 nM and 1000 nM (sheet 'Samples'), CATDS: 8.7741915408421998E-3",1320 nM
COc1cc(Nc2nccc(-c3cnn4ncccc34)n2)cc(OC)c1 [GW801372X],potency estimated from few doses,"ACVR1; compound concentrations: 100 nM and 1000 nM (sheet 'Samples'), CATDS: 2.2901948138858801E-2",739 nM
same,potency estimated from few doses,"NEK9; compound concentrations: 100 nM and 1000 nM (sheet 'Samples'), CATDS: 4.3233777925034599E-2",142 nM
same,potency estimated from few doses,"PIK3C2A; compound concentrations: 100 nM and 1000 nM (sheet 'Samples'), CATDS: 1.7083513618659799E-2",2260 nM
same,potency estimated from few doses,STK26; CATDS: 1.6966130459451799E-2,2340 nM
NC(=O)c1cc(-c2ccccc2)cc2c(C3CCNCC3)c[nH]c12 [GSK301362A],potency estimated from few doses,PIM2; [1],1500 nM
CNCC#Cc1c(F)ccc2c1/C(=C/c1[nH]ccc1OC)C(=O)N2.Cl [RO0281601-001],potency estimated from few doses,"STK11; compound concentrations: 100 nM and 1000 nM (sheet 'Samples'), CATDS: 2.1927929235579201E-2",1930 nM
CC(C)Oc1ccc2c(-c3ccnc(Nc4ccc(N5CCN(C)CC5)cc4)n3)cnn2n1 [GW696155X],potency estimated from few doses,NEK9; [1],26 nM
NS(=O)(=O)c1ccc(N/N=C2\C(=O)Nc3ccc4ncccc4c32)cc1 [GW305178X],potency estimated from few doses,STK26; CATDS: 3.9228488204277198E-2,2190 nM
Cl.Nc1nc(-c2ccc3c(c2)C(=Cc2cc(Br)c(O)c(Br)c2)C(=O)N3)cs1 [GW407323A],potency estimated from few doses,"TP53RK; compound concentrations: 100 nM and 1000 nM (sheet 'Samples'), CATDS: 2.8034660612356401E-2",1950 nM
Cc1cc(NC(=O)c2cccc(NC(=O)/C=C/CN(C)C)c2)ccc1Nc1nccc(-c2cccnc2)n1 [JNK-IN-7],potency estimated from few doses,NEK9; [1],1380 nM
same,potency estimated from few doses,PIK3C3; [1],1570 nM
CCC(CC)(CC)n1cnc2c(N)ncnc21 [SKF-97620],potency estimated from few doses,"PIK3C2A; compound concentrations: 100 nM and 1000 nM (sheet 'Samples'), CATDS: 2.66380598887557E-2",1430 nM
same,potency estimated from few doses,"PIK3C3; compound concentrations: 100 nM and 1000 nM (sheet 'Samples'), CATDS: 3.20593447179814E-2",852 nM
O=C(Nc1n[nH]c2nc(-c3ccccc3O)ccc12)C1CC1 [SB-711880],potency estimated from few doses,MAP4K2; [1],1460 nM
same,potency estimated from few doses,MAP4K5; [1],1760 nM
same,potency estimated from few doses,SYK; [1],1760 nM
COc1cc[nH]c1/C=C1\C(=O)Nc2ccc(F)c(C#C[C@@H](O)[C@@H](N)[C@@H](C)O)c21 [RO0283120-000],potency estimated from few doses,MAP4K2; [1],1070 nM
same,potency estimated from few doses,STK11; [1],1010 nM
CN(C)c1ccc2c(c1)/C(=C/Nc1ccc(S(N)(=O)=O)cc1)C(=O)N2 [GW416469X],potency estimated from few doses,STK26; CATDS: 7.4408225949633894E-2,1550 nM
Nc1nccc(-c2ccc3c(N)n[nH]c3c2)n1 [GSK1034945A],potency estimated from few doses,TP53RK; [1],1540 nM
Cl.Cn1c(=O)c(Cc2ccccc2F)cc2cnc(NC3CCOCC3)nc21 [RO3305377-001],potency estimated from few doses,"AKT3; compound concentrations: 100 nM and 1000 nM (sheet 'Samples'), CATDS: 1.8504555943704901E-2",1380 nM
Nc1nc(-c2ccc3c(N)n[nH]c3c2)cc(N2CCCC(NC(=O)c3ccccc3)C2)n1 (stereo not shown) [GSK2286775B],potency estimated from few doses,MAP2K2; [1],1560 nM
same,potency estimated from few doses,PIK3C2A; [1],1910 nM
same,potency estimated from few doses,TP53RK; [1],2230 nM
CN[C@H](C#Cc1c(F)ccc2c1/C(=C/c1[nH]ccc1OC)C(=O)N2)CO.Cl [RO0283049-001],potency estimated from few doses,"STK11; compound concentrations: 100 nM and 1000 nM (sheet 'Samples'), CATDS: 2.2375085806392098E-2",1190 nM
CCn1c(-c2nonc2N)nc2cncc(C(=O)N3CC[C@H](N)C3)c21.Cl [SB-772077-B],potency estimated from few doses,PIM2; [1],122 nM
CC(C)N1CC(=O)N(C)c2cnc(Nc3cccc(S(=O)(=O)CCN4CCOCC4)c3)nc21 [BI00009348],potency estimated from few doses,"SLK; compound concentrations: 100 nM and 1000 nM (sheet 'Samples'), CATDS: 4.9346970439547798E-2",1920 nM
NS(=O)(=O)c1ccc(NC=C2C(=O)Nc3ccc4ncsc4c32)cc1 [GW589933X],potency estimated from few doses,MAP4K3; CATDS: 1.6349767602700901E-2,2070 nM
same,potency estimated from few doses,STK26; CATDS: 5.6823828903644298E-2,94.3 nM
NS(=O)(=O)c1ccc(N/C=C2\C(=O)Nc3ccc4ncsc4c32)cc1 [GW297361X],potency estimated from few doses,STK26; CATDS: 3.6702057868443203E-2,1050 nM
Cc1occc1-c1nc(N)c(OC[C@@H](N)Cc2c[nH]c3ccccc23)cc1-c1cc2c(C)n[nH]c2cn1 [GSK1660450B],potency estimated from few doses,MAP4K5; [1],50.5 nM
Cc1cccc(-c2cc(-c3c[nH]nc3-c3ccccn3)ccn2)c1 [GW679395X],potency estimated from few doses,MAPK11; [1],1350 nM
same,potency estimated from few doses,SYK; [1],2310 nM
same,potency estimated from few doses,TEC; [1],1320 nM
same,potency estimated from few doses,TGFBR1,2190 nM

# Reference: publication PMC11062922 (Nature Chemical Biology, 2023)
